Measured values as given in PubChem BioAssay.
Values without a mark were called inactive. Calls of active or inactive are those of the source. Rule as the data show it, unless noted: active = inhibition above about 30%; inactive = the rest.

Columns and labels:
[1] = target: Nuclear receptor coactivator 3 (Homo sapiens) (UniProt Q9Y6Q9); assay: SRC3 coactivator transcriptional activity inhibitors, confirmation, cell-based, luminescence, quadruplicate (AID 588792;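 active = mean inhibition over 43.08%, the solvent-only control mean plus 3 SD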;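 also: 0% = DMSO treated cells and 100% = gossypol at 36 µM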); settings: HEK293 GAL4-SRC3 luciferase reporter, at 3.6 µM, stronger effect = higher value
Nuclear receptor coactivator 3 (Homo sapiens), sequence (Q9Y6Q9 whole entry, looked up, the tested form may be a part): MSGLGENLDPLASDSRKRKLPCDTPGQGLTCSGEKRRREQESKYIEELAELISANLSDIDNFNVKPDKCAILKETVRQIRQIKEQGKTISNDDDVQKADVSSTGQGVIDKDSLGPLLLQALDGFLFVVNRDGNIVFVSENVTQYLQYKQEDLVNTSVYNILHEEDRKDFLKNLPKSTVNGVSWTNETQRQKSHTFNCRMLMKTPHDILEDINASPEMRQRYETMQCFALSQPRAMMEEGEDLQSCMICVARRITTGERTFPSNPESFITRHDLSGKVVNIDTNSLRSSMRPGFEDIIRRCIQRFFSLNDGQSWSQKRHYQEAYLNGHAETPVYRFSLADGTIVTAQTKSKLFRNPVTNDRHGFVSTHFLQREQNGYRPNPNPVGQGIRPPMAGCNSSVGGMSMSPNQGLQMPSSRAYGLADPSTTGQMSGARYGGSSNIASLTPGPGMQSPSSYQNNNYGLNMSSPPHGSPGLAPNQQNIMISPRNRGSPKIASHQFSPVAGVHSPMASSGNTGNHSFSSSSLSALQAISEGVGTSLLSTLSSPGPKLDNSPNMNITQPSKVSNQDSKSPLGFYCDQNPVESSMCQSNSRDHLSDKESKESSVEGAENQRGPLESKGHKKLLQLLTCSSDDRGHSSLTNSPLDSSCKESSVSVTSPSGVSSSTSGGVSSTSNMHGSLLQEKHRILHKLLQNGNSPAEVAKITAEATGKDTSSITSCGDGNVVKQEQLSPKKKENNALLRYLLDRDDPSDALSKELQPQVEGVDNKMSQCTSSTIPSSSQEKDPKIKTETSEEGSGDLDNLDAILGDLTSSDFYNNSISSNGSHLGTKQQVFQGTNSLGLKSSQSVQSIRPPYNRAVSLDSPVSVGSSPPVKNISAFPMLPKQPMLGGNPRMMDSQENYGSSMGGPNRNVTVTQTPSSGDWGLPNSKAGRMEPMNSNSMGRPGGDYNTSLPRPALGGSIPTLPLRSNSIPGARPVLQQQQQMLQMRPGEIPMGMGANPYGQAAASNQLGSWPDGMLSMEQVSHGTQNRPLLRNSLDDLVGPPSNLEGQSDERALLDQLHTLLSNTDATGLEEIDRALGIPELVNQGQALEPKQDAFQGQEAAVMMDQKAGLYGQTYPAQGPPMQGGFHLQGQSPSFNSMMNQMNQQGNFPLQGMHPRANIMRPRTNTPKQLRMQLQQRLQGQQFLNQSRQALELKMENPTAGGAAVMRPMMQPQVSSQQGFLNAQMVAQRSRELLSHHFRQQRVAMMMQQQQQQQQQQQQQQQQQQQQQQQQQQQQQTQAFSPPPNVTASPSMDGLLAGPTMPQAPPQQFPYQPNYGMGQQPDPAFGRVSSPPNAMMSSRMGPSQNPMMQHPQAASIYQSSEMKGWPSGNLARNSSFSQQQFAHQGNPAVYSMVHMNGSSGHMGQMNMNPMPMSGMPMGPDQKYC

[2] = system: transactivating tegument protein VP16 (Human herpesvirus 1), Gal4-VP16 luciferase reporter; assay: VP16 transactivation inhibitors, counter-screen for SRC3 inhibitor project, cell-based, luminescence, high throughput (AID 588794); settings: mammalian cells, VP16-driven luciferase reporter luminescence; at 3.6 µM; stronger effect = higher value
[3] = target: Nuclear receptor coactivator 1 (Homo sapiens) (UniProt Q15788); assay: SRC1 coactivator transcriptional activity inhibitors, confirmation, cell-based, luminescence, quadruplicate (AID 588820;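 active = mean inhibition above 46.68%, the untreated control wells mean plus 3 SD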;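 also: 0% = DMSO wells and 100% = gossypol 36 µM treated wells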); settings: HEK293 GAL4-SRC1 luciferase reporter, at 3.6 µM, stronger effect = higher value
[4] = VP16 transactivation inhibitors, counter-screen for SRC1 inhibitor project, cell-based, luminescence, high throughput (AID 588824; in the data active = inhibition above about 25%); settings: cell-based VP16 transactivation luciferase luminescence; at 3.6 µM; stronger effect = higher value
[5] = StAR promoter reporter inhibitors, counter-screen for LRH-1 inverse agonist project, cell-based, luminescence, high throughput (AID 651611; in the data active = inhibition above about 28%); settings: StAR promoter luciferase reporter counterscreen, at 3.6 µM, stronger effect = higher value
[6] = target: Nuclear receptor subfamily 5 group A member 2 (Homo sapiens) (UniProt O00482); assay: LRH-1 (NR5A2) inverse agonists, retest, confirmation, cell-based, luminescence (AID 651613; in the data active = inhibition above about 42%;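 also: HEK293T cells co-transfected with LRH-1 and StAR promoter luciferase reporter; 0% = vehicle wells and 100% = parental cells lacking receptor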); settings: cell-based LRH-1 luciferase reporter, inverse agonism; at 3.6 µM; stronger effect = higher value
Nuclear receptor subfamily 5 group A member 2 (Homo sapiens), sequence (O00482 whole entry, looked up): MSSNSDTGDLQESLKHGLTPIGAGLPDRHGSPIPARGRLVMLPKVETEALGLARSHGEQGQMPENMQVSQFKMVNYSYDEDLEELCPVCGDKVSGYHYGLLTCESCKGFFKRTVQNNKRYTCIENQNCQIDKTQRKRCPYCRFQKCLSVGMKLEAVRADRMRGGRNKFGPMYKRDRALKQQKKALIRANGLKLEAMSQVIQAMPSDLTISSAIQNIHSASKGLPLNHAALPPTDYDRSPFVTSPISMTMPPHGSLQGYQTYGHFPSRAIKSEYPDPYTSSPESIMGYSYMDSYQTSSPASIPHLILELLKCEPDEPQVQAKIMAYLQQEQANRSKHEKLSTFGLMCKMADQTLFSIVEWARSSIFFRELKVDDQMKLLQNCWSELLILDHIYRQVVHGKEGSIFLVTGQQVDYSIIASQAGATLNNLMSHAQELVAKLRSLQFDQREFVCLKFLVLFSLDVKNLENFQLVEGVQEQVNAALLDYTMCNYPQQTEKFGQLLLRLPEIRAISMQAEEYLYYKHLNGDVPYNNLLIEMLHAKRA

[7] = target: Steroidogenic factor 1 (Homo sapiens) (UniProt Q13285); assay: SF1 (NR5A1) inverse agonists, counter-screen for LRH-1 inverse agonist project, cell-based, luminescence, high throughput (AID 651614; in the data active = inhibition above about 44%;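 also: cells cotransfected with StAR promoter reporter and SF1 expression vector; 0% = vehicle on cells with receptor and 100% = vehicle on cells lacking receptor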); settings: cell-based SF1 luciferase reporter, at 3.6 µM, stronger effect = higher value
Steroidogenic factor 1 (Homo sapiens), sequence (Q13285 whole entry, looked up, the tested form may be a part): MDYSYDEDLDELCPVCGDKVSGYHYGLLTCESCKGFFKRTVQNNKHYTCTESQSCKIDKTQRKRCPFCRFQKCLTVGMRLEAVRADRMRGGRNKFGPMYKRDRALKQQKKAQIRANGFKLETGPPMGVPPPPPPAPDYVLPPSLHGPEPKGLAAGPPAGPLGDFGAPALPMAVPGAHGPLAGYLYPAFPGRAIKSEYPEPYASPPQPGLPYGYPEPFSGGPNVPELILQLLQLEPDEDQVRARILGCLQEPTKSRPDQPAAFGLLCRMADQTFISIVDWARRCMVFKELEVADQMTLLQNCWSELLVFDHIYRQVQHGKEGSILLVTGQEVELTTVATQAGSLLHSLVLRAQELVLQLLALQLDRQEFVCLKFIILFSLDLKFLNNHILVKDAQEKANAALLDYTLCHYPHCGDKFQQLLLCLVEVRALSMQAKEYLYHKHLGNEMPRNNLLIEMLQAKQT

[8] = VP16 transactivation reporter inhibitors, counter-screen for LRH-1 inverse agonist project, cell-based, luminescence, high throughput (AID 651615; in the data active = inhibition above about 33%); settings: Gal4-VP16 luciferase reporter cells, at 3.6 µM, stronger effect = higher value
[9] = system: transactivating tegument protein VP16 (Human herpesvirus 1); assay: VP16 transactivation reporter inhibitors, counter-screen for SRC2 inhibitor project, cell-based, luminescence, single concentration (AID 652007; in the data active = inhibition above about 36%); settings: cell-based VP16 transactivation luciferase reporter, at 8.9 µM, stronger effect = higher value
[10] = target: Nuclear receptor coactivator 2 (Homo sapiens) (UniProt Q15596); assay: SRC2 coactivator transcriptional activity inhibitors, confirmation, cell-based, luminescence, HEK293, triplicate (AID 652008;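 active = mean inhibition above 46.5%, the solvent-only control mean plus 3 SD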;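 also: 0% = DMSO-treated cells and 100% = Gossypol at 36 µM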); settings: HEK293 GAL4-SRC2 luciferase reporter, at 8.9 µM, stronger effect = higher value
Nuclear receptor coactivator 2 (Homo sapiens), sequence (Q15596 whole entry, looked up, the tested form may be a part): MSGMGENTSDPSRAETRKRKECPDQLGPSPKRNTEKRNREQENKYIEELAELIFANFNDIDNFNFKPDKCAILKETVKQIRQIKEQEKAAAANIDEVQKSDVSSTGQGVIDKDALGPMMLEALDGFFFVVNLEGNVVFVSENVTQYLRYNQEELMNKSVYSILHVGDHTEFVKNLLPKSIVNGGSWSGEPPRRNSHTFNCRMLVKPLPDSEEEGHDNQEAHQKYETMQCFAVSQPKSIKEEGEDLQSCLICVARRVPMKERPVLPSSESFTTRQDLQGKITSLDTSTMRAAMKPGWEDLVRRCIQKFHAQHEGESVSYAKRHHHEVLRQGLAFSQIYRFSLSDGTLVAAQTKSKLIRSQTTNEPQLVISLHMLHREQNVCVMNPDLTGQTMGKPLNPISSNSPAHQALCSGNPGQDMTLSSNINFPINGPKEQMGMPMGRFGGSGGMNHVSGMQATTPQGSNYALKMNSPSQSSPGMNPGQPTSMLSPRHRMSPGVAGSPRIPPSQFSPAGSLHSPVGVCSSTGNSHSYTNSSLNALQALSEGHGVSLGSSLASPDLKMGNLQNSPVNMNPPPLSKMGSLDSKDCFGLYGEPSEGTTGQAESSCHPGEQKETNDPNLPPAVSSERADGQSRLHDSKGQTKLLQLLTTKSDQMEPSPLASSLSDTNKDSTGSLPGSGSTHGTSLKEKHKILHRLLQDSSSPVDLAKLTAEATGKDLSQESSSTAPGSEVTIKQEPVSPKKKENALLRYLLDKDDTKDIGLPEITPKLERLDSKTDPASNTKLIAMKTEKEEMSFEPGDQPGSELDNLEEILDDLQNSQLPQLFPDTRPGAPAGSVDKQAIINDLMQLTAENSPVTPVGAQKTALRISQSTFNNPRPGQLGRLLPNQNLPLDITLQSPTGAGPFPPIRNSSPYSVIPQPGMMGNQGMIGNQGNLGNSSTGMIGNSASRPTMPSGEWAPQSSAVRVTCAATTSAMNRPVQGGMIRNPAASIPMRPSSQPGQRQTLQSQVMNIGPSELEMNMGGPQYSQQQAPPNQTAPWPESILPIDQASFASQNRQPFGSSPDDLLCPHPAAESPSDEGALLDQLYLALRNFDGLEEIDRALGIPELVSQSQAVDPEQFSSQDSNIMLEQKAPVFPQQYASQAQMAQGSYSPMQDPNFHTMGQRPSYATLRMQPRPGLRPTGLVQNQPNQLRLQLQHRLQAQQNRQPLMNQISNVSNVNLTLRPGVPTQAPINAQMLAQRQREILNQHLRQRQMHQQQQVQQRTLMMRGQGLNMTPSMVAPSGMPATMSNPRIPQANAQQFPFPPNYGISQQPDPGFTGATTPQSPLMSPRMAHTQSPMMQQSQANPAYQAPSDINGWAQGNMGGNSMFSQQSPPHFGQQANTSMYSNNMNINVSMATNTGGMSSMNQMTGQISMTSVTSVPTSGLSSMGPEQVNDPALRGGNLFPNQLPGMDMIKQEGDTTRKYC

| Structure (SMILES) | inhibition [1] | inhibition [2] | inhibition [3] | inhibition [4] | inhibition [5] | inhibition [6] | inhibition [7] | inhibition [8] | inhibition [9] | inhibition [10] |
| --- | --- | --- | --- | --- | --- | --- | --- | --- | --- | --- |
| O=C(N/N=C\c1ccc([N+](=O)[O-])o1)C1COc2ccccc2O1 (stereo not given) | 35.9% | 9.31% | -8.42% | -19.5% | 27.1% | 40.7% | 49.8% (active) | -8.47% | 40.8% (active) | 51.5% (active) |
| O=C(CCl)N(c1ccccc1)C1CCS(=O)(=O)C1 (stereo not given) | 55.4% (active) | 18% | 22.3% | 14% | 50.6% (active) | 71.3% (active) | 65.1% (active) | 16.8% | 40.7% (active) | 57.2% (active) |
| Cc1ccc(C#N)c(SCc2nnc(-c3ccc(Cl)cc3)o2)n1 | 67.8% (active) | 54.9% (active) | 30.4% | 28.1% (active) | 30.7% (active) | -14.8% | 21.1% | 7.27% | 59.4% (active) | 85.4% (active) |
| CC1CCc2c(sc(NC(=O)CSc3ncn[nH]3)c2C#N)C1 (stereo not given) | 56% (active) | 66.1% (active) | 31.9% | 61.4% (active) | 32.5% (active) | 56.7% (active) | 39.5% | 61.9% (active) | 87% (active) | 90.2% (active) |
| Nc1ccc(Oc2ccccc2-c2ccccc2)cc1 | 42.6% | 17.6% | 14.7% | 19% | 30.3% (active) | 53.5% (active) | 49.6% (active) | 39.6% (active) | 80.5% (active) | 87.8% (active) |
| Cc1cc(C(=O)COC(=O)c2ccccc2O)c(C)n1Cc1cccs1 | 85.3% (active) | 84.9% (active) | 71.1% (active) | 74.4% (active) | 85% (active) | 59% (active) | 80.2% (active) | 73.6% (active) | 81% (active) | 92.7% (active) |
| COc1cc(OC)cc(-c2cc3nc(C)c(CCC(=O)O)c(C)n3n2)c1 | 66.4% (active) | 69.9% (active) | 55.8% (active) | 64.1% (active) | 64.9% (active) | 76.4% (active) | 71% (active) | 69% (active) | 89.9% (active) | 93.3% (active) |
| Cc1ccc(N(Cc2cc(=O)[nH]c3ccccc23)C(=O)CCl)c(C)c1 | 55.3% (active) | 34.3% (active) | 34.3% | 24.6% | 37.3% (active) | 72.4% (active) | 75.5% (active) | 46% (active) | 44.4% (active) | 60% (active) |
| C/C(CC(C)(C)C1CCCCC1)=N\NC(N)=S | 72.2% (active) | 60.3% (active) | 48.5% (active) | 59% (active) | 45.6% (active) | 80.8% (active) | 82.8% (active) | 68.6% (active) | 43.8% (active) | 38.4% |
| CC1(C)N=C(N)N=C(N)N1c1ccc(CCCCc2ccccc2)cc1 | 31.1% | 68.2% (active) | 60.1% (active) | 66% (active) | 63.7% (active) | 89.9% (active) | 85.7% (active) | 80.6% (active) | 26.9% | 29.4% |
| CNc1cccnc1C=NNC(N)=S | 71.3% (active) | 40.5% (active) | 58.5% (active) | 17.9% | 25.3% | 57.8% (active) | 52.1% (active) | 30.4% | -4.08% | 9.84% |
| Cc1c(/C(O)=C2/C(=O)C(=O)N(Cc3cccnc3)C2c2ccccn2)cnn1-c1ccccc1 (stereo not given) | 38.2% | 3.13% | 20.1% | -13.8% | 42% (active) | 23.4% | 36.8% | 7.05% | 11.9% | 52.3% (active) |
| CCCC(=O)Nc1ccc(C(=O)N/N=C/c2ccc([N+](=O)[O-])o2)cc1 | 88.8% (active) | 69.5% (active) | 74.8% (active) | 66.5% (active) | 86.9% (active) | 102% (active) | 95.1% (active) | 80.5% (active) | 23.3% | 53.8% (active) |
| Cc1cc(C)c(C#N)c(SCc2nnc(-c3ccccc3)o2)n1 | 66.3% (active) | 59.8% (active) | 38.8% | 32.9% (active) | 33.1% (active) | -23.7% | 27.9% | 15.5% | 46.2% (active) | 82.9% (active) |
| Cc1cc(C)c2sc(NNC(=O)c3ccc(S(=O)(=O)N4CCc5ccccc5C4)cc3)nc2c1 | 46.6% (active) | 41.1% (active) | 50% (active) | 46.6% (active) | 68.6% (active) | 89.6% (active) | 66.8% (active) | 66.6% (active) | -4.24% | 29.3% |
| Nc1nc(F)nc2c1ncn2[C@@H]1O[C@H](CO)[C@@H](O)[C@H]1O | 98% (active) | 93.4% (active) | 82.7% (active) | 94.4% (active) | 94.5% (active) | 108% (active) | 96.2% (active) | 98.7% (active) | 76.6% (active) | 77.6% (active) |
| Clc1ccc(-n2ncc3c(N4CCCCCC4)ncnc32)cc1 | 77% (active) | 69.2% (active) | 52.9% (active) | 54.3% (active) | 71% (active) | 24.8% | 65.8% (active) | 43% (active) | 57.4% (active) | 84.6% (active) |
| NC(=S)NN=Cc1nccc2c(C(F)(F)C(F)(F)C(F)(F)F)cccc12 | 93.5% (active) | 87.2% (active) | 85.5% (active) | 88.5% (active) | 92.3% (active) | 107% (active) | 95.6% (active) | 82.1% (active) | -16.1% | 18.2% |
| CC1CCC(C(C)C)C(OC(=O)Cn2c(-c3ccc(F)cc3)[n+](C)c3ccccc32)C1 (stereo not given) | 69.1% (active) | 45.8% (active) | 25.4% | 38.6% (active) | 23.7% | 108% (active) | 59.9% (active) | 93.7% (active) | 26.2% | 34.6% |
| COc1cccc(-c2nnc3n2N=C(C(C)(C)C)CS3)c1 | 89.1% (active) | 64.5% (active) | 72.3% (active) | 71.4% (active) | 56.7% (active) | 64.9% (active) | 60.9% (active) | 75.4% (active) | 26.6% | 73.7% (active) |
| COc1ccc(CNC(=O)c2cccc3c(-c4cccc(C(N)=O)c4)coc23)cc1OC | 30.4% | 52% (active) | 3.09% | 50.2% (active) | 62.9% (active) | 69.7% (active) | 68.7% (active) | 73.6% (active) | 34.4% | 37.8% |
| O=C(O)C1CCCCC1C(=O)Nc1ccc2c(c1)OCCO2 (stereo not given) | -6.32% | -0.43% | -18.1% | -13.8% | -0.9% | -1.32% | -1.69% | 0% | -11.1% | 26.9% |
| CC(C)(C)c1ccc(C(=O)Nc2ccc(CC(=O)O)cc2)o1 | 54.1% (active) | 40% (active) | 37.9% | 42% (active) | 45.1% (active) | 52.5% (active) | 46.9% (active) | 37.7% (active) | 70.2% (active) | 92.1% (active) |
| NC(=O)c1cc2ccncc2c2ccccc12 | 80.3% (active) | 64.8% (active) | 78.5% (active) | 59.3% (active) | 42.8% (active) | 62.1% (active) | 58.1% (active) | 77.2% (active) | 20.5% | 68.9% (active) |
| NCC(=O)Nc1ccc(Cl)cc1C(=O)c1ccc[nH]1 | 66.1% (active) | 45.8% (active) | 47% (active) | 39.9% (active) | 49.4% (active) | 55.3% (active) | 62.3% (active) | 39.2% (active) | 21.2% | 43.5% |
| CCC(C)(C)c1ccc(Oc2ccc(N)cc2)cc1 | 64.5% (active) | 52.2% (active) | 51.2% (active) | 48% (active) | 57.4% (active) | 87.3% (active) | 72.8% (active) | 63.9% (active) | 90.3% (active) | 95.4% (active) |
| COc1ccc2cc3c(N)nn(C(=O)c4ccccc4Cl)c3nc2c1 | 74.4% (active) | 64.5% (active) | 60.9% (active) | 62.6% (active) | 47.3% (active) | 75.6% (active) | 59.1% (active) | 81.6% (active) | -12.1% | 50% (active) |
| COc1ccccc1C(=O)N(CCC1CCCN1C)c1nc2ccccc2s1 (stereo not given) | 38.7% | 14.6% | -24.3% | -21.5% | -41.5% | -79.1% | -54.7% | -44.3% | 11.8% | 53.8% (active) |
| COCCn1c(C)cc(C2=NNC(=Nc3ccccc3F)SC2)c1C | 57.4% (active) | 52.3% (active) | 60.5% (active) | 28.1% (active) | 54.2% (active) | -47% | 63% (active) | -31.7% | 87.2% (active) | 91.5% (active) |
| O=C(NCc1cccnc1)/C(=C\c1ccc(-c2ccc(Br)cc2)o1)S(=O)(=O)c1ccccc1 | 72.6% (active) | 56.9% (active) | 51.7% (active) | 55.1% (active) | 62.3% (active) | 92.3% (active) | 82% (active) | 80.8% (active) | 71.1% (active) | 68.7% (active) |
